NadD block = blocks S. aureus nicotinate mononucleotide adenylyltransferase | purified NadD enzyme, colorimetric absorbance read-out | inhibition, % at 20 µM | 0.78% of 360,000 active; in the data active = inhibition above about 26%
Vif imaging = blocks HIV Vif function; HEK293T cells, Vif self-association by quenched fluorescence, imaging, 24 h; inhibition, % at 7.49 µM; 0.35% of 340,000 active; AID 602346; in the data active = inhibition above about 50%, passing the limit was not always enough
esBAF inh = SWI/SNF esBAF complex inhibition | AID 602393 | reporter increase, % at 12.5 µM | mouse ES cells, Bmi1-luciferase knock-in reporter, 24 h; 100% = twice the neutral-well signal | 2% of 350,000 active; in the data active = activation above about 40%;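 also: 0% = median of the plate's neutral control wells and 100% = double that signal; a rise in the Bmi1 reporter signal indicates esBAF inhibition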
SKN-1 inh = C. elegans SKN-1 inhibition; AID 624304; 0.49% of 360,000 active; C. elegans VP596 Pgst-4::GFP/RFP ratio, acrylamide-induced, 24 h; inhibition, % at 21.8 µM;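 active = interference check ratio from 0.5 to 1.5 plus GFP to RFP signal ratio inhibition reaching or exceeding a fixed threshold, cut at about 30% in these data, passing the limit was not always enough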
NR3A LBD binder = modulates the human NR3A ligand-binding domain; NR3A LBD differential scanning fluorimetry, Tm shift; 0% = protein alone, 100% = glycine-bound protein; Tm shift relative to glycine control, % at 25 µM; 2.5% of 340,000 active; AID 1259313;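 active = melting temperature shift of at least 10% of the positive control shift, at one fixed dose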
SMARCA2 act = increases SMARCA2 function in MMTV reporter cells | activation, % at 9.1 µM | 1% of 370,000 active | MG213 cells, MMTV-luciferase reporter, dexamethasone, overnight; in the data active = activation above about 7.8%;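 also: 0% = vehicle wells and 100% = reference activator wells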
* hit, by the source's call; x = not tested or not shown. An excerpt weighted towards active compounds, which were near 5.2% of everything screened.

SMILES	NadD block	Vif imaging	esBAF inh	SKN-1 inh	NR3A LBD binder	SMARCA2 act
COc1ccc(NC(=O)CN(C)C(=O)CNC(=O)c2sc3ccccc3c2Cl)cc1	1	0	51*	-13	-7	-1
Nc1cc(Cl)nc(N/N=C/c2ccccc2[N+](=O)[O-])n1	-4	x	x	9	2	4
O=[N+]([O-])c1cccc(S(=O)(=O)Nc2ccccn2)c1	1	-4	-4	-12	x	0
C[C@@H]1CCCCO[C@@H](CN(C)Cc2ccc(C(=O)O)cc2)[C@H](C)CN([C@H](C)CO)C(=O)c2cc(NC(=O)Nc3cccc4ccccc34)ccc2O1	x	x	-4	x	x	x
CC(C)Oc1cc(NC(=O)CS(=O)CC(=O)Nc2cccc(C(F)(F)F)c2)c(Cl)cc1Cl (stereo not given)	-10	-9	-3	14	26*	-2
CCOC(=O)c1c(C)c(C(=O)Nc2ccc(N(C)C)cc2)c(C)n1CC	6	x	47*	13	-1	2
Cc1ccc2nc(/C(C#N)=C/c3ccccc3C(=O)O)[nH]c2c1	-1	1	2	9	-1	3
COc1cccc(CNC(=O)[C@H]2[C@H](CO)[C@H]3Cn4c(ccc(C5=CCCCC5)c4=O)[C@@H]2N3)c1	x	x	1	x	x	x
COc1cc(/C=C2/CC/C(=C/c3ccc(O)c(OC)c3)C2=O)ccc1O	17	-2	x	-10	14*	-3
O=C(Nc1cc2c(cc1Cl)OCCO2)c1ccco1	4	-12	36	-18	-1	4
COc1ccc(NC(=O)C2=Cc3cccc(OC)c3OC2)cc1	-10	-10	x	-4	-11	7.8*
CCOC(=O)Nc1ccc2c(c1)ncn2C1CCCCC1	3	82*	36	0	-2	4
CC(C)c1onc(C(=O)Nc2cccc(Cl)c2)c1[N+](=O)[O-]	1	-8	x	15	20*	0
S=C(NCCN1CCOCC1)Nc1ccc(-c2nc3ccccc3[nH]2)cc1	0	-10	x	18	15*	1
O=C(Cc1ccccc1)NCC1CCCO1 (stereo not given)	0	11	-1	2	1	2
C[C@@H]1CN([C@@H](C)CO)C(=O)c2cc(C#CC3CC3)cnc2O[C@H]1CN(C)S(C)(=O)=O	x	x	-8	x	x	x
CCNC(=S)N1CCN(c2nc(-c3cccc(OC)c3)cs2)CC1	-3	1	4	-14	19*	-2
COCCCNC(=S)Nc1ccc(OC(F)F)cc1C	-2	3	3	5	0	-3
Cc1ccc2cc(/C=N/NC(=O)c3ccccc3O)c(Cl)nc2c1	20	1	x	13	19*	-2
O=C(NCCc1ccccc1)c1noc2c1CCCCC2	-6	11	50*	18	8	5
O=C([C@H]1[C@H](CO)[C@H]2Cn3c(ccc(C4=CCCC4)c3=O)[C@H]2N1Cc1nccs1)N1CCCCC1	x	x	-5	x	x	x
CCC/C=N/Nc1nc2ccccc2s1	-9	-21	x	6	-2	-1
O=C(Nc1ccc(Cl)cn1)c1ccc(COc2ccccc2Br)o1	-1	-6	88*	1	-4	5
CCOc1ccc(C(=O)Nc2cccc(-c3ccc(N4CCOCC4)nn3)c2)cc1OCC	1	-18	64*	2	-1	1
O=[N+]([O-])c1ccc(N2CCOCC2)cc1NC(c1ccccc1)c1ccccc1	-2	2	x	-33	-9	-1
C[C@H]1CN([C@@H](C)CO)C(=O)c2cc(-c3ccncc3)cnc2O[C@@H]1CN(C)C(=O)Cc1cccnc1	x	x	-1	x	x	x
O=C(Nc1ccc2oc(-c3ccccc3)nc2c1)c1cccnc1	1	-4	29	39*	-16	3
Cc1nn(-c2ccccc2)cc1C(c1c(N)[nH]c(=S)[nH]c1=O)c1c(N)[nH]c(=S)[nH]c1=O	4	0	x	-4	16*	1
Cc1ccc(C(C(=O)Nc2ccc3c(c2)OCO3)N(C)C(=O)/C=C\c2ccc3c(c2)OCO3)cc1 (stereo not given)	10	-9	x	10	13*	0
Cc1c(Cl)c(-c2n[nH]c(=S)n2-c2ccc(F)cc2)nn1C	-3	5	x	30*	1	4

Screening data deposited in PubChem by several laboratories.
